Assay outcomes as filed in PubChem.
A549 tox – kills or reduces viability of A549 cells in Nrf2 counter-screen | hit rate 0.16% among 390,000 | Potency, µM (highest dose often 46 µM), for the others: at the highest dose activity change, negative = cytotoxicity, usual class: inhibitors | A549 ARE-Fluc cells, CellTiter-Fluor viability, 18-24 h; also: % is scaled to controls: 0 for no effect and ±100 for the full control effect
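Cytotoxicity counterscreen: CellTiter-Fluor fluorescence was measured in A549 ARE_Fluc cells after 18-24 h of compound exposure in a concentration series. The subsequent BugLite luminescent read reports ARE-luciferase activity.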
ELG1 DNA repair – ELG1-dependent DNA repair inhibition. HEK293T ELG1-luciferase reporter, luminescence, 16 h; DNA damage induced by 5-fluorouridine. hit rate 2.3% among 330,000. Potency, µM (series often up to 46.1 µM), without a hit: at the top dose activity change, negative = inhibition, actives largely listed as inhibitors; also: % is scaled to controls: 0 for no effect and ±100 for the full control effect; nearly all actives have a fitted effect of over 55% in size
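Quantitative HTS, concentration-response format. 2,000 cells/well co-treated with 5-fluorouridine and compound, 16 hr in 5% CO2 at 37 °C; ONE-Glo luminescence read after 30 min.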
Nrf2 activator – activates Nrf2 signaling | Potency, µM (top dose mostly 46.1 µM), for the others: at the highest dose activation, hits mostly activators | AID 624171 | hit rate 0.31% among 410,000 | AREc32 ARE-luciferase reporter (MCF7-derived line), luminescence, 24 h; also: % of control where 0% means no effect; nearly all actives have a fitted effect of over 65% in size
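Quantitative high-throughput format: AREc32 reporter cells, 1000 per well, received compound by pin transfer and were incubated 24 hr at 37 deg C, 5% CO2, before Steady-Glo luminescence detection.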
Nrf2 block – Nrf2 pathway inhibition; A549 ARE-Fluc reporter, luciferase luminescence, 18-24 h; Potency, µM (titrated, usually from 46 µM), without a hit: at the top dose activity change, negative = inhibition, most hits filed as inhibitors; hit rate 2.1% among 360,000; AID 504444; also: % is scaled to controls: 0 for no effect and ±100 for the full control effect; nearly all actives have a fitted effect of over 60% in size
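In this cell-based qHTS, ARE-driven firefly luciferase in A549 cells reports Nrf2 activity; the luminescent signal after BugLite lysis is the measured value, with a prior CellTiter-Fluor read for cell health.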
An asterisk follows results filed as active; ? = inconclusive; nt = not tested or not shown; ! = not confirmed by another sample; [ ] = dose if it differs, or a comment. An excerpt weighted towards active compounds, which were near 3.7% of everything screened. Calls follow the shape of the dose curve; as a rule, active = well fitted curve in the direction sought with a large enough effect; inconclusive = small, poorly fitted or top-dose-only effect, or another doubt; inactive = no such curve, though single readings can be large; an effect the other way counts as inactive or inconclusive. Potency is read from the fitted curve at half-maximal effect.

SMILES | A549 tox | ELG1 DNA repair | Nrf2 activator | Nrf2 block
c1ccc(-c2csc3ncnc(NCCN4CCOCC4)c23)cc1 | -18% | 16µM* | 0% | 15µM*
CC1CCCN(S(=O)(=O)CCNC(=O)c2ccccc2)C1 (stereo not drawn) | 1% | 17% | -1% | 0%
N#Cc1ccc(-c2nc3ccc(Br)cc3c(=O)n2O)cc1 | -2% | 9.2µM* | 0% | 1%
Cc1ccccc1Nc1nc(-c2ccccc2)c(C(=O)Nc2cccnc2)s1 | -15% | 23µM* | 3% | 5%
C=CC[C@H](CC(=O)N(CCO)Cc1ccccc1)C(=O)N[C@@H](COC(=O)[C@@H](CC=C)CC(=O)OC(C)(C)C)Cc1c[nH]c2ccccc12 | ? | 18µM* | -5% | 21µM*
Cc1ccc(NC(=O)c2cc(CC(C)C)nc3ccccc23)cc1 | 4% | 21µM* | -2% | 5.8µM*
CCn1cc(C(=O)N2CCN(c3cc(Cl)ccc3C)CC2)c(=O)c2cc(S(=O)(=O)N3CCOCC3)ccc21 | -12% | nt | -1% | 21µM*
CC(Oc1ccc(F)cc1)C(=O)Nc1ccccc1C(=O)N1CCCCC1 (stereo not drawn) | -3% | -31% | -1% | -6%
CC12CCC(=O)C=C1C(O)CC1C2CCC2(C)C1CCC2(O)C(=O)CO (stereo not drawn) | -4% | nt | 0% | -16%
COc1ccc(OCCCC(=O)Nc2cc(S(=O)(=O)N3CCCCC3)ccc2C)cc1 | 6% | ? | 3% | -21%
O=C(Nc1ccc(O)cc1)C1CCCN1S(=O)(=O)c1ccc(F)cc1 (stereo not drawn) | -11% | 0% | 0% | 15µM*
Cc1sc2nc(C3CC3)nc(SCC(=O)N3CC(=O)Nc4ccccc43)c2c1C | -20% | ? | 1% | 7.3µM*
Cc1coc(C)c1C(=O)Nc1ccc2ccccc2c1 | 6% | ? | 12% | ?
CCn1c(C(=O)N2CCC(C(=O)NCCc3ccccc3)CC2)cc2sccc21 | 2% | nt | 0% | 7%
CC1Cc2nc(SCC(=O)Nc3ccc4c(c3)OCO4)n(CCc3ccccc3)c(=O)c2S1 (stereo not drawn) | 1% | 13µM* | 3% | -28%
COC(=O)c1sc(-c2ccc(Cl)cc2)cc1NC(=O)/C=C/C(=O)O | -15% | -23% | 8.9µM* | ?
Brc1ccc(-c2nc3ccccc3s2)s1 | 5% | ? | 11µM* | ?
COc1ccc(/C=C/C(=O)Nc2ccc(-n3nncc3-c3ccccc3)cc2)cc1OC | -5% | 15µM* | 3% | ?
COC(=O)c1ccccc1NC(=O)C1=C(C)C(=O)OC12CCCCCC2 | 1% | nt | 5% | 28%
O=C(CSc1nccn1Cc1ccc(F)cc1)Nc1ccc2c(c1)OCO2 | 4% | nt | 3% | nt
CC1CC=CC2C1C(=O)N(Cc1ccccc1)C2c1cccc([N+](=O)[O-])c1 (stereo not drawn) | -3% | nt | nt | -4%
Cc1ccc(NC(=O)CN(C)C(=O)CNC(=O)c2sc3ccccc3c2Cl)cc1 | 0% | ? | 3% | ?
COc1ccc(-c2cc(C(=O)NC3CCCC3)c3ccccc3n2)cc1OC | -1% | nt | -1% | 27%
CC[n+]1ccc(/C=C/c2ccc(N(C)C)cc2)c2ccccc21 | 9.2µM* | ? | -1% | 3.7µM*
CCC(Sc1nc(C)cc(C)n1)C(=O)Nc1nccs1 (stereo not drawn) | 0% | 18µM* | 0% | -1%
SMILES | A549 tox | ELG1 DNA repair | Nrf2 activator | Nrf2 block
CC(C)(C)C(=O)N1CCN(c2nc3ccc(Cl)cc3s2)CC1 | -4% | ? | 3% | ?
COc1ccc(N2CCN(C(=O)C3CCCN(S(=O)(=O)c4ccc(F)cc4)C3)CC2)cc1 (stereo not drawn) | -6% | ? | 0% | ?
COc1ccc(N2CCN(c3nc4c(C)cccn4c(=O)c3/C=C(\C#N)C(N)=O)CC2)cc1 | ? | 13µM* | 4% | ?
COc1cc2c(C(=O)N3CCN(C)CC3)c(C)oc2cc1Br | 5% | -5% | 0% | -5%
O=C(c1ccc(CNS(=O)(=O)c2ccccc2)cc1)N1CCN(Cc2ccccc2)CC1 | -15% | ? | 0% | 13µM*
COC(=O)CCN(C(=O)c1cccc([N+](=O)[O-])c1)c1ccccn1 | -1% | -1% | 0% | ?
COc1ccccc1-c1nc(C#N)c(N2CCc3ccccc3C2)o1 | -2% | ? | 1% | nt
Cn1c(CN2CCCCC2)nc2cc(NC(=O)c3cccc(Br)c3)ccc21 | -16% | ? | -1% | 1.3µM*
C=C(C)n1c(=O)n(Cc2ccc(C)cc2)c2ccccc21 | -22% | -2% | 0% | 16µM*
CCc1nnc(NC(=O)c2nc(S(=O)(=O)Cc3ccc(C)cc3)ncc2Cl)s1 | ? | ? | 2% | 21µM*!
CCn1c(/C=C\c2ccccc2C)nc2ccccc2c1=O | -2% | -16% | ? | 7%
CC(=O)c1cccc(NC(=O)CSc2ccc(-c3ccccn3)nn2)c1 | -13% | 11% | 3% | 21µM*
Cc1cc(N2CCCC(C(=O)Nc3cccc(Cl)c3)C2)n2ncnc2n1 (stereo not drawn) | 1% | 3% | 0% | -18%
COc1cc(CC(=O)OCC(=O)N2C(C)CCCC2C)cc(OC)c1OC (stereo not drawn) | 3% | 0% | 4% | 2%
CCOc1cc(NC(=O)CCl)c(OCC)cc1NC(=O)CCl | 2% | ? | 7.1µM* | ?
Cc1ccc(NC(=O)c2cc(S(=O)(=O)N3CCCCC3)ccc2N2CCOCC2)cc1 | nt | nt | -1% | nt
O=Cc1ccc(O)c2ncccc12 | 0% | 2.3µM* | ? | ?
O=C(CSc1nc2ccccc2o1)Nc1cc(C(F)(F)F)ccc1N1CCOCC1 | -7% | -17% | 0% | ?
FC(F)(F)c1cccc(N2CCN(c3ccc4nnc(-c5ccccc5)n4n3)CC2)c1 | ? | ? | 0% | 16µM*
Nc1cc(-c2ccccc2)c[nH]c1=O | 5.8µM* | nt | nt | 7.3µM*
CCOC(=O)C1=C(COC(=O)/C=C/c2ccc(SC)cc2)NC(=O)NC1C (stereo not drawn) | -1% | 10µM* | 5% | -3%
CCCCCC[n+]1ccccc1/C=C/c1ccc(N(C)C)cc1 | nt | nt | 0% | nt
O=C(COc1cccnc1[N+](=O)[O-])N1CCC(Cc2ccccc2)CC1 | 2% | -11% | 3% | 15µM*
Cc1cc(C)c(NC(=O)Cn2nc(-c3ccncc3)ccc2=O)c(C)c1 | 0% | nt | 0% | nt
